# Source: PubChem BioAssay
# Results filed as inconclusive are left out. Calls of active or inactive are those of the source.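 How the source made its calls, unless noted: active means compound raises insulin release from rat beta cells at 5 mM glucose, no numeric limit stated; inactive means the rest.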
# Experiments:
# [1] = stimulators of insulin release from INS-1E, primary screen, cell-based, 5 mM glucose, NPC library (AID 1117329); settings: rat INS-1E insulin secretion, at 10 µM, stronger effect = higher value
# [2] = growth inhibition of GSK3B-pretreated HCT116 cells – cell-based, CellTiter-Glo, 0.2 to 20 µM (AID 1117336;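 active means compounds lowering colon cancer cell viability after pretreatment blocking the GSK3B kinase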); settings: HCT116 viability after GSK3B inhibitor, at 20 µM, stronger effect = higher value
# [3] = inhibition of endothelial tube formation, primary screen, imaging, VEGF stimulated, CD31 staining, tube area, NPC library (AID 1117340;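 active means compound that reduces growth-factor-driven endothelial tube area in a mixed cell culture, no cutoff stated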); settings: VEGF-stimulated ADSC/ECFC co-culture, at 10 µM, stronger effect = higher value
# [4] = glucagon-like peptide 1 release enhancers, primary assay, NCI-H716 cell line, NPC library (AID 1117341;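 active means compound raises GLP1 secretion from the human gut endocrine cells, with no numeric limit stated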); settings: NCI-H716 cells, at 10 µM, stronger effect = higher value
# [5] = HCT116 colon cancer cell growth inhibition, primary screen, CellTiter-Glo luminescence, NPC library (AID 1117342;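 active means compounds that lower survival of HCT116 colon cancer cells in the luminescence readout, no numeric limit stated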); settings: at 20 µM (top of the series)
# [6] = CellTiter-Glo luminescent readout of SW480 viability loss, NPC library primary (AID 1117343;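 active means compounds that lower viability of the colon cancer cells in the luminescence readout, with no numeric limit stated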); settings: CellTiter-Glo luminescence; at 20 µM (top of the series)
# [7] = decreased DLD-1 cellular survival, CellTiter-Glo luminescent readout, NPC compound collection, primary HTS (AID 1117346;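 active means compounds that lower survival of DLD-1 colon cancer cells in the luminescence readout, no cutoff given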); settings: DLD-1 viability, CellTiter-Glo luminescence; at 20 µM (top of the series)
# [8] = molecular target: 6-phosphogluconate dehydrogenase, decarboxylating (Homo sapiens) (UniProt P52209); test: 6PGD enzyme inhibitors, primary screen, biochemical, human, recombinant enzyme, NADPH absorbance (AID 1159550;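 active means at least 20% inhibition of 6-phosphogluconate dehydrogenase activity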); settings: recombinant 6PGD, NADPH absorbance 341 nm; at 10 µM; stronger effect = higher value
# [9] = differential killing of epithelial or mesenchymal cells, primary screen, imaging, PC-3E GFP, TEM4-18 mCherry, co-culture (AID 1345086;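 active means compounds killing one labelled cell type while sparing the other, by normalised counts and ratio limits, not self-fluorescent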;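 on all read-outs here: cells exposed to compound for 72 h before imaging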;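 on red/green cell ratio (normalised): normalised mesenchymal count divided by normalised epithelial count so high means epithelial killing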); settings: imaging cell counts, at 1 µM; for red/green cell ratio (normalised): actives lie on both sides, counts scaled to control wells, 1 = unselective
# [10] = growth inhibition of DIPG glioma cells, dose response, cell-based, SU-DIPG-XIII, MIPE4.0, CellTiter-Glo, qHTS (AID 1347061; cut-off not given, nearly all actives have AC50 up to about 37 µM;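 further: cells exposed to compound for 48 hours before readout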); settings: SU-DIPG-XIII viability, CellTiter-Glo ATP luminescence
# [11] = growth inhibition of DIPG glioma cells, dose response, cell-based, JHH-DIPG-1, MIPE4.0, CellTiter-Glo, qHTS (AID 1347062; cut-off not given, nearly all actives have AC50 up to about 27 µM); settings: JHH-DIPG-1 viability, CellTiter-Glo ATP luminescence
# [12] = growth inhibition of DIPG glioma cells, dose response, cell-based, SU-DIPG-IV, MIPE4.0, CellTiter-Glo, qHTS (AID 1347063; cut-off not given, nearly all actives have AC50 up to about 30 µM;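 further: compound exposure lasted 48 hours before the viability readout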); settings: SU-DIPG-IV viability, CellTiter-Glo ATP luminescence
# [13] = growth inhibition of DIPG glioma cells, dose response, cell-based, SU-DIPG-XVII, MIPE5.0, CellTiter-Glo, qHTS (AID 1347060; cut-off not given, nearly all actives have AC50 up to about 26 µM;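 on AC50: cells exposed to compound for 48 hours before viability readout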); settings: SU-DIPG-XVII viability, CellTiter-Glo ATP luminescence
# [14] = growth inhibition of DIPG glioma cells, dose response, cell-based, SU-DIPG-XIII, MIPE5.0, CellTiter-Glo, qHTS (AID 1347064; cut-off not given, nearly all actives have AC50 up to about 23 µM;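 on AC50: cells exposed to compound for 48 hours before the viability read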); settings: SU-DIPG-XIII viability, CellTiter-Glo ATP luminescence
# [15] = measured here: epithelial PC-3E GFP cell survival
# [16] = measured here: mesenchymal TEM4-18 mCherry cell survival
# Chain of 6-phosphogluconate dehydrogenase, decarboxylating (Homo sapiens) (P52209 whole entry, looked up): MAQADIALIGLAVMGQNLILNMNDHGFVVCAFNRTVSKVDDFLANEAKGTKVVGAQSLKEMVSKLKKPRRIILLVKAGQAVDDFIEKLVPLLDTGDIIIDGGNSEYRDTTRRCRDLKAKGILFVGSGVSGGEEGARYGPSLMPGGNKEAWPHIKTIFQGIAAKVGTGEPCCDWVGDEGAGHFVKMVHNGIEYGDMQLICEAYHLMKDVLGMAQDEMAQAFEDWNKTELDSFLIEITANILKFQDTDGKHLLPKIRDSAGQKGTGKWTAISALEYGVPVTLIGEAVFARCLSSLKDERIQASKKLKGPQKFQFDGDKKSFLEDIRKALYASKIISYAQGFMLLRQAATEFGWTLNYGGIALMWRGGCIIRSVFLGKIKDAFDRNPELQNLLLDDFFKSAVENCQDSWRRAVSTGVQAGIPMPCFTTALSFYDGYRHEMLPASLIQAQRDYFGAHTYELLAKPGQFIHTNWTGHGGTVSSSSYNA
Structure (SMILES),insulin secretion stimulation [1],viability decrease [2],tube area decrease [3],GLP1 secretion stimulation [4],inhibition of viability [5],viability decrease (inhibition) [6],viability decrease (inhibition) [7],inhibition [8],red/green cell ratio (normalised) [9],"normalised cell number [9, 15]","normalised cell number [9, 16]",outcome [10],outcome [11],outcome [12],outcome [13],outcome [14],AC50 [10],AC50 [12],AC50 [13],AC50 [14]
OC[C@H]1O[C@@H](Oc2ccc(O)cc2)[C@H](O)[C@@H](O)[C@@H]1O,-0.6% (inactive),-2.2% (inactive),1% (inactive),-2.9% (inactive),-1.8% (inactive),2.3% (active),-10.8% (inactive),17.9% (inactive),1.05 (inactive),1.15,1.21,inactive,inactive,inactive,,,,,,
CCC[C@H](N[C@@H](C)C(=O)N1[C@H](C(=O)O)C[C@@H]2CCCC[C@@H]21)C(=O)OCC,2.3% (inactive),-3% (inactive),14.1% (inactive),-2.9% (inactive),18.1% (inactive),0% (inactive),6% (inactive),-5.32% (inactive),1.01 (inactive),0.96,0.96,,,,inactive,inactive,,,,
Cc1ccccc1N1C(=O)c2cc(S(N)(=O)=O)c(Cl)cc2NC1C (centres undefined),1.1% (inactive),-5.6% (inactive),-5.3% (inactive),-1.9% (inactive),0.8% (inactive),-18.3% (inactive),-5.3% (inactive),-11.8% (inactive),1.25 (inactive),1.15,1.44,inactive,inactive,inactive,,,,,,
CCCCOc1ccc(CC(=O)NO)cc1,10.6% (inactive),24.3% (inactive),-1.4% (inactive),-1.1% (inactive),12.7% (inactive),35.2% (inactive),11.6% (inactive),-6.77% (inactive),1.05 (inactive),0.59,0.61,,,,,inactive,23.5 µM (active),20.9 µM (active),,
CN(C)CCC=C1c2ccccc2C=Cc2ccccc21,15.2% (inactive),-81.6% (inactive),1.5% (inactive),7.9% (inactive),27.1% (inactive),111% (active),7.5% (inactive),-4.48% (inactive),1.06 (inactive),1.13,1.19,inactive,,inactive,,,,,,
Cc1onc(-c2ccccc2Cl)c1C(=O)N[C@@H]1C(=O)N2[C@@H]1SC(C)(C)[C@@H]2C(=O)O,-0.3% (inactive),-27.7% (inactive),12.2% (inactive),-1% (inactive),19.2% (inactive),-3.3% (inactive),-0.7% (inactive),-7.26% (inactive),1.1 (inactive),1.34,1.48,inactive,,inactive,,,,,,
CC(C)COCC(CN(Cc1ccccc1)c1ccccc1)N1CCCC1 (centres undefined),4.8% (inactive),98% (active),32.8% (inactive),4.3% (inactive),105% (active),117% (active),97% (active),1.94% (inactive),1.11 (inactive),1.06,1.18,,,,,,,,20.9 µM (active),14.8 µM (active)
Nc1ccc(S(=O)(=O)Nc2ccnn2-c2ccccc2)cc1,-1.3% (inactive),-8.8% (inactive),-4.8% (inactive),3.3% (inactive),-9.2% (inactive),6.4% (inactive),-3.95% (inactive),-9.54% (inactive),0.85 (inactive),1.05,0.9,inactive,inactive,inactive,,,,,,
COc1cc(NS(=O)(=O)c2ccc(N)cc2)nc(OC)n1,1.8% (inactive),-7.9% (inactive),0.8% (inactive),1.9% (inactive),-0.4% (inactive),8.4% (inactive),0.7% (inactive),-12.2% (inactive),1.12 (inactive),0.64,0.72,inactive,inactive,inactive,,,,,,
CS(=O)(=O)c1ccc([C@@H](O)[C@@H](CO)NC(=O)C(Cl)Cl)cc1,1% (inactive),-30.5% (inactive),42.1% (active),0.4% (inactive),2% (inactive),-9.6% (inactive),-4% (inactive),-8.02% (inactive),0.94 (inactive),1.12,1.06,inactive,inactive,inactive,,,,,,
C[C@H]1c2cccc(O)c2C(O)=C2C(=O)[C@]3(O)C(O)=C(C(N)=O)C(=O)[C@@H](N(C)C)[C@@H]3[C@@H](O)[C@@H]21,-0.5% (inactive),92.4% (active),-4.2% (inactive),2.6% (inactive),68.1% (active),61.1% (active),90.9% (active),9.31% (inactive),1.48 (inactive),1.06,1.57,inactive,inactive,,,,,,,
